Experimental data taken from PubChem BioAssay AID1578 (Sanford-Burnham Center for Chemical Genomics, 2009).
In all, about 290,000 compounds went through this assay and about 3,000 (1%) were called active. The full list was thinned out, with actives kept by preference. Values without a mark were called inactive. Rule as the data show it: active = inhibition mostly above about 36% (no sharp cut-off); inactive = mostly below about 34%.

assay: NOD1 signaling inhibitors, primary screen, cell-based, luminescence, uHTS (AID 1578); settings: NOD1-driven NF-kB luciferase reporter cells, at 4 µM, active compounds read high;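 also: HEK-293T reporter cells stimulated with the NOD1 agonist gamma-tri-DAP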

SMILES | inhibition
Fc1ccccc1NC(=S)NCCc1ccc(Cl)cc1 | -79.8%
CCn1c2ccccc2c2cc(C3C(C#N)=C(N)Oc4n[nH]c(COC)c43)ccc21 (centres undefined) | 54.9% (active)
O=C1CCCN1CCCNC(=S)Nc1ccc(Cl)cc1Cl | -41.9%
COc1cccc(CNc2ncn[nH]2)c1OCc1ccc(F)cc1 | -21.2%
CC1=Cc2ccccc2C(C#N)N1C(=O)c1ccccc1 (centres undefined) | 31.4%
Cn1nnnc1SCCNCc1ccncc1 | -3.9%
COC(=O)c1cccc(NC(=O)/C=C/c2ccc3c(c2)OCO3)c1 | 69%
CCOc1ccc2nc(SCC#N)c(C#N)cc2c1 | 68.2% (active)
CCCNC(=O)C(=O)NCC1CCCN1CC (centres undefined) | -18.5%
COc1ccc(OC)c(-n2c(-c3cccc(C)c3)n[nH]c2=S)c1 | -42.7%
O=[N+]([O-])c1cccc(-c2nnc(C34CC5CC(CC(C5)C3)C4)o2)c1 | 3.3%
CN(Cc1ccccc1)S(=O)(=O)c1ccc(Cl)c(C(=O)NCc2ccc3c(c2)OCO3)c1 | -8.3%
N#Cc1ccc(C(=O)NCC2CCCCC2)cc1 | 0.9%
CCOc1cc(C(=O)NN2CCOCC2)cc(OCC)c1OCC | -21.5%
O=C(c1ccccc1-c1nc(-c2ccccc2)no1)N1CCCC1 | -35%
COc1cccc(NC(C)C(=O)N2CC(C)OC(C)C2)c1 (centres undefined) | -26.3%
C=CCn1c(COc2ccccc2)nnc1SCC(=O)N/N=C/c1cc(Cl)ccc1O | 39.9% (active)
CC1(C)CC(=O)C(Sc2ccc(Br)cc2)=C(O)C1 | -57.7%
COc1ccc(-c2onc(C)c2C)cc1S(=O)(=O)NCCc1ccco1 | 2.5%
Cc1ccccc1OCC(=O)N/N=C/c1c(C)nn(-c2ccccc2)c1Cl | -26.9%
COc1cc(OC)cc(C(=O)N[C@H](C(=O)OCC(=O)Nc2ccc(F)c(F)c2)C(C)C)c1 | -11.6%
CNC(=O)c1c(NC(=O)c2cccc(N3C(=O)CCC3=O)c2)sc2c1CCC2 | 5.2%

SMILES | inhibition
CCCCOc1ccc(-c2ncc(C(=O)O)c(C)n2)cc1 | -62%
Fc1ccc(OCc2nn[nH]n2)c(F)c1 | -9.1%
Cc1nc2ccc3[nH]snc3c2n1 | 20.2%
O=C(Cc1cccs1)Nc1nc2c(ccc3ccccc32)s1 | 35.8% (active)
Cc1csc(SCCn2c(N3CCOCC3)nc3c2c(=O)[nH]c(=O)n3C)n1 | -13.7%
CCOC(=O)/C=C/C(=O)OCC(=O)NC(c1ccccc1)c1ccccc1 | 25.7%
O/N=C\c1ccc(-c2ccccc2)o1 | 3.8%
Cc1ccc(C(=O)COC(=O)c2cc(Cl)nc3ccccc23)cc1 | -10.7%
Cc1nn(C(C)(C)C)c(OC(=O)c2ccco2)c1Sc1ccccc1 | -2.8%
CCCCCCCCCC[n+]1cccc2c3ccccc3ccc21 | 64.2% (active)
C=CCNC(=O)CN(c1ccc(F)c(Cl)c1)S(C)(=O)=O | -17.3%
CC(=O)c1ccc(S(=O)c2ccccc2)cc1 (centres undefined) | -22.4%
COc1ccc(/C=N/NC(N)=S)cc1 | -8.2%
Cc1cccc(C(=O)Nc2sc3c(c2C(=O)O)CCC3)c1 | -0.7%
COc1ccc(-c2cc(=O)oc3cc(OC(C)C(=O)O)ccc23)cc1 (centres undefined) | 29.6%
COC(=O)C1CCN(C(=O)C2CCC(=O)N(CCc3cccc(F)c3)C2)CC1 (centres undefined) | -26.6%
O=C(O)c1ccc(Oc2c(C(F)(F)F)oc3cc(O)ccc3c2=O)cc1 | -31.7%
Cc1ccc(NC(=O)c2ccc(Nc3c([N+](=O)[O-])cc([N+](=O)[O-])cc3[N+](=O)[O-])cc2)cc1 | 4.8%
CC(C)C(=O)Nc1cccc(C(=O)Nc2ccccc2C(=O)O)c1 | -0.4%
COc1cc2c(cc1OC)C(c1ccccc1)N(C(=O)CCl)CC2 (centres undefined) | 43.6%
COc1ccc(NC(=O)c2cc([N+](=O)[O-])ccc2N2CCCCC2)cc1 | -27.2%
COc1ccc(S(=O)(=O)Nc2cccc(S(=O)(=O)N3CCCCCC3)c2)cc1 | -27%

SMILES | inhibition
Cc1cc(SCC(=O)c2cccs2)n2nc(C)c(-c3ccccc3)c2n1 | 20.3%
COC(=O)c1ccc2nc(-c3ccc4c(c3)OCO4)cn2c1 | 68.3% (active)
CC(=O)c1c2c3c(c(Br)ccc3n(C)c1=O)C(=O)c1ccccc1-2 | -3.8%
COCCNC(=O)CCCC(=O)NCCOC | -16.8%
O=C(NCC1CCCO1)c1ccc(Oc2ccc([N+](=O)[O-])cc2Cl)cc1 (centres undefined) | 13.6%
N#C/C(=C(\O)c1cc(Cl)sc1Cl)c1nc2ccccc2[nH]1 | 64.5% (active)
COc1ccc(/C(O)=C/c2nc3ccccc3n(-c3ccccc3)c2=O)cc1 | -72.6%
c1ccc2c(c1)ncn2Cc1nnc2sc(-c3ccc4c(c3)OCO4)nn12 | -4.4%
CCCCCn1ccc(=N)cc1 | 13.1%
Cc1ccc(N/C(=C\C(=O)c2ccccc2)C(=O)O)cc1 | -33.5%
O=C(NNC1=NCCC1)c1ccc(Br)cc1 | 6.7%
CCN(CC(=O)Nc1ccc2c(c1)OCCO2)S(=O)(=O)c1ccccc1 | -42.6%
CC(C)CNC(=S)N1CCC(C(=O)c2ccc(F)cc2)CC1 | 61.7% (active)
Nc1nc(-c2ccc(NC(=O)c3ccco3)cc2)cs1 | -4.3%
Cc1ccc(Nc2nnc(-c3ccc4c(c3)OCO4)o2)c(C)c1 | -19.5%
CC(Sc1nc(-c2ccccc2)cc(C(F)(F)F)n1)C(=O)N1CCC(C(N)=O)CC1 (centres undefined) | 62.8% (active)
NC(N)=NC(=S)Nc1ccc(Cl)cc1 | -15.3%
O=C(/C=C/c1ccc(OC(F)F)cc1)Nc1cccc(S(=O)(=O)NC2=NCCCCC2)c1 | -43.6%
Cc1ccc2[nH]c(=O)c3cc(C(=O)NC(C)C)sc3c2c1 | -4.6%
COc1ccc(N(Cc2ccccc2)N=O)cc1 | -31.8%
